Source: PubChem BioAssay AID720549 (National Center for Advancing Translational Sciences (NCATS), 2013)
Where “and” joins values, the source holds several entries; their conditions need not be identical. Equal entries are not always repeated. Records with an inconclusive call do not appear. Values without a mark were called inactive. Calls of active or inactive are those of the source. The call rests on the fitted dose curve; in most records, active means well fitted inhibition curve with a large enough effect; inconclusive means small, poorly fitted or top-dose-only effect; inactive means flat fitted curve, though single readings scatter.

Target: RecQ-like DNA helicase BLM (Homo sapiens) (UniProt P54132)
Experiment: qHTS for Inhibitors of Bloom's syndrome helicase (BLM): Helicase ATPase Orthogonal Confirmatory Assay for SAR
Conditions: purified BLM helicase ATPase activity assay; series mostly up to 57.1 µM; activity change, negative = inhibition: at the top concentration
Excerpt: Human RecQ DNA helicases participate in maintenance of genome stability and DNA repair. While other types of helicases have been explored as targets for drug development, members of the RecQ family have remained less well characterized. Mutations of the Bloom helicase gene have been associated with the rare human genetic disease called Bloom syndrome. […] Moreover, identified inhibitors can be used in cells and animal models to examine the consequences of inhibition on the survival of cancer cells where it has been shown that BLM plays an important role.
A fluorescence-based, biochemical assay in 1536 well format was developed to evaluate inhibition of BLM DNA unwinding activity. This assay was used to screen the MLPCN library. The resulting compounds were subjected to orthogonal and secondary biochemical assays to triage the initial hits, to classify compounds based on mode of action and to derive structure activity relationships (SARs) of candidate effectors. The data herein is the result of the Helicase ATPase orthogonal confirmatory assay. This luminescence assay employs a purified BLM enzyme and a single stranded BLM oligo substrate ([…]). For this assay increase in luminescence signal is greater than or equal to 700 RLU. Inhibition is the desired outcome for this assay.
NIH Chemical Genomics Center [NCGC]
NIH Molecular Libraries Probe Centers Network [MLPCN]
Assay Submitter (PI): Opher Gileadi, Structural Genomics Consortium, University of Oxford, UK
Three microliter of reaction buffer (25mM Tris-HCl pH 8.0, 50mM NaCl, 2mM MgCl2, 1mM DTT, and 0.01% Tween- 20, and 2nM BLM enzyme) was dispensed into a 1536-well assay plates (Greiner, solid white medium-binding) via Aurora Discovery BioRAPTR Flying Reagent Dispenser (FRD). Compounds (23nl each in columns 5-48) and control (23nl each in column 2 as dose-response) were transferred via a Kalypsys pintool equipped with a 1536-pin array. The plates were incubated for 15 min at room temperature followed by addition of 1 ul of substrates (200nM single-stranded oligonucleotide and 100uM ATP, final concentrations) to start the reaction. After 15 min., the reaction was terminated by the addition of 2.5ul of ADP-Glo Reagent I (Promega) to each well and incubation at room temperature for 30 min. Next, 5ul of ADP-Glo Reagent II (Promega) was added to each well. After 30 min at room temperature, the luminescence signal was detected using the ViewLux CCD imager. The data was normalized against no-inhibitor and no-enzyme controls and the resulting percent inhibition data were fitted to a sigmoidal dose response using a four-parameter Hill equation.

RecQ-like DNA helicase BLM (Homo sapiens), sequence (P54132 whole entry, looked up): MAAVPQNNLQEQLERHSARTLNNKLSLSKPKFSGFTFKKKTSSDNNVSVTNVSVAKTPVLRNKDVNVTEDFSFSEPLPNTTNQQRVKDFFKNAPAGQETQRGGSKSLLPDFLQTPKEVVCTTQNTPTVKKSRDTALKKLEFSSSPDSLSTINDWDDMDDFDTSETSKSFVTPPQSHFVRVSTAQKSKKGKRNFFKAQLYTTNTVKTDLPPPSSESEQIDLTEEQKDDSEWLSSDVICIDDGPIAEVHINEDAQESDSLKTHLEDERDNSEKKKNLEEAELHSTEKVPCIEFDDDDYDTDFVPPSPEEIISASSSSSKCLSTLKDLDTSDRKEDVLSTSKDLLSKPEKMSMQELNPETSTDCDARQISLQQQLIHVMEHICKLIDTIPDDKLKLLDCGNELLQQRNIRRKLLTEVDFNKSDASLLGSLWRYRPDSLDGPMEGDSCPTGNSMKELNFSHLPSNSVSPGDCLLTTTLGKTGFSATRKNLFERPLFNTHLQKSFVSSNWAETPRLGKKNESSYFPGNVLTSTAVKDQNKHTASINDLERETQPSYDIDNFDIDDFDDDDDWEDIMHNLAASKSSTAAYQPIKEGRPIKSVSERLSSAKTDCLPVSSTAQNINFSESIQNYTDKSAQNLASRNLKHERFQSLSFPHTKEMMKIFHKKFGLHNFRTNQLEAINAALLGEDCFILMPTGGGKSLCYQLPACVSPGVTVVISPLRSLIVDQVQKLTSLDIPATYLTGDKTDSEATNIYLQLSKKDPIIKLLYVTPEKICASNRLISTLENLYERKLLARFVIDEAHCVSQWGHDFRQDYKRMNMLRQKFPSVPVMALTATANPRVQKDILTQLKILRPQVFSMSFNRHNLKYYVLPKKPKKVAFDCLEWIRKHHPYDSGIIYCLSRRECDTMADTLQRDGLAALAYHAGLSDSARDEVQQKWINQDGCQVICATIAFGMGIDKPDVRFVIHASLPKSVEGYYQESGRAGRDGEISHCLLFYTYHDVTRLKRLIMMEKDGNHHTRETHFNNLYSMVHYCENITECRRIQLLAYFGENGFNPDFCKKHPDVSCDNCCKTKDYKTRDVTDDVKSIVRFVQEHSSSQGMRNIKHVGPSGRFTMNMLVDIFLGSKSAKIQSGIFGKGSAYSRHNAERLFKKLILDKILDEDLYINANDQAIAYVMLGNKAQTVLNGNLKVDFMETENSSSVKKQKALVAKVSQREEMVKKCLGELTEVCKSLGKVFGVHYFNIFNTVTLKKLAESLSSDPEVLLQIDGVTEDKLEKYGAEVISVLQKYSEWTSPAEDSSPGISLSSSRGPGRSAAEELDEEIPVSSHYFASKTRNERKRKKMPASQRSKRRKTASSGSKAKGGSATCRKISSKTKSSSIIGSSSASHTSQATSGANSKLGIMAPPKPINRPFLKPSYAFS

Structure (SMILES)	activity change, negative = inhibition	Potency
O=C(Nc1ccc(Cl)c(Cl)c1)Nc1nnc(NC2CCNCC2)s1	27.6%	
O=C(Nc1ccc2c(c1)OCCO2)Nc1nnc(-c2ccncc2)s1	11.9%	
O=C(Nc1ccc(Cl)c(Cl)c1)Nc1nnc(-c2ccncc2)s1		6.46 µM (active)
N#Cc1cc(NC(=O)Nc2nnc(-c3ccncc3)s2)ccc1F		1.02 µM (active)
O=C(Nc1ccc(Cl)c(Cl)c1)Nc1cccc(-c2ccncc2)n1	-17.9%	
N#Cc1cc(NC(=O)Nc2nnc(-c3ccncc3)s2)ccc1-c1cn[nH]c1		1.02 µM (active) and 5.13 µM (active)
O=C(Nc1ccc(F)c(C(F)(F)F)c1)Nc1nc(-c2ccncc2)cs1	1.56%	
CC(C)(C)NC(=O)Nc1nnc(-c2ccncc2)s1	23.3%	
Cc1cc(NC(=O)Nc2nnc(C3CCCCC3)s2)ccc1Cl	-5.55%	
O=C(Nc1ccc2ccccc2c1)Nc1nnc(-c2ccccn2)s1	-10.8%	
CC(C)(C)c1ccc(-c2nnc(NC(=O)Nc3ccc4ccccc4c3)s2)cc1	-5.07%	
COc1ccccc1CNC(=O)Nc1nnc(-c2ccncc2)s1	18%	
O=C(Nc1ccc(-c2nc3ccccc3[nH]2)cc1)Nc1ccc2c(c1)CCCO2	-2.96% [at 114 µM]	
O=C(Nc1nnc(-c2ccncc2)s1)Nc1cc(C(F)(F)F)ccc1F	8.53%	
O=c1c(Nc2ccc(Cl)c(Cl)c2)c(Nc2nnc(-c3ccncc3)s2)c1=O		6.46 µM (active)
O=C(Cc1nnc(-c2ccncc2)s1)Nc1ccc(F)c(C(F)(F)F)c1	-15.3%	
Cc1cc(NC(=O)Nc2cccc(-c3ccncc3)n2)ccc1F	-5.53%	
O=C(Nc1cccc(C(=O)O)c1)Nc1nnc(-c2ccncc2)s1	-3.61%	
O=C(Nc1ccc2ccccc2c1)Nc1nnc(-c2ccc(Cl)cc2Cl)s1	-10.8%	
CC(C)(C)c1cccc(NC(=O)Nc2nnc(-c3ccncc3)s2)c1	-0.236%	

Structure (SMILES)	activity change, negative = inhibition	Potency
Nc1cc(NC(=O)Nc2nnc(-c3ccncc3)s2)ccc1Cl		20.4 µM (active)
O=C(Nc1ccc2ccccc2c1)Nc1nnc(Br)s1	6.02%	
O=C(Nc1ccc2ccccc2c1)Nc1nnc(-c2ccc(O)cc2)s1	-2.32%	
Cc1ccccc1-c1nnc(NC(=O)Nc2ccc3ccccc3c2)s1	-2.23%	
O=C(Nc1cc(C(F)(F)F)cc(C(F)(F)F)c1)Nc1nnc(-c2ccncc2)s1	-0.324%	
Cc1cc(NC(=O)Nc2nnc(C3CCCCC3)s2)ccc1F	-1.09%	
O=C(Nc1nnc(-c2ccncc2)s1)Nc1ccc(Cl)c2ccccc12	-9.83%	
Cc1cc(Nc2c(Nc3nnc(-c4ccncc4)s3)c(=O)c2=O)ccc1Cl	-12.5%	
O=C(Nc1ccc(F)c(C(F)(F)F)c1)Nc1ccc(-c2ccncc2)s1	-4.77%	
c1ccc2[nH]c(Nc3nnc(-c4ccncc4)s3)nc2c1	-3.35%	
O=C(Cc1ccc2ccccc2c1)Nc1nnc(-c2ccncc2)s1		16.2 µM (active)
O=C(Nc1cc(F)cc(F)c1)Nc1nnc(-c2ccncc2)s1	-9.82%	
O=C(Nc1ccc(Cl)c(Cl)c1)Nc1ncc(-c2ccncc2)s1	-7.96%	
O=C(Nc1ccc2sccc2c1)Nc1nnc(-c2ccncc2)s1		7.25 µM (active)
Cc1ccc(-c2nnc(NC(=O)Nc3ccc4ccccc4c3)s2)cc1	-2.31%	
COc1ccc(-c2nnc(NC(=O)Nc3ccc4ccccc4c3)s2)cc1OC	-6.95%	
O=C(Nc1ccc(Cl)c(C(F)(F)F)c1)Nc1nnc(-c2ccncc2)s1	2.12%	
O=c1c(Nc2ccc(F)c(C(F)(F)F)c2)c(Nc2nnc(-c3ccncc3)s2)c1=O	-11.3%	
O=C(Nc1ccc(Cl)c(Cl)c1)Nc1nnc(Br)s1	-6.98%	
O=C(Nc1ccc(Cl)c(Cl)c1)Nc1nc(-c2ccncc2)cs1	-14%	
